PubChem BioAssay (EPA / NIEHS)
Inconclusive results are not listed. Calls of active or inactive are those of the source. The calls were made as follows: active = hit-call score of the fitted dose curve at least 0.9, where 1 is the maximum; inconclusive = response in the unintended direction; inactive = score below 0.9.

Legend:
[1] = target: Androgen Receptor/SRC-1 Co-activator, AR (gene 367) (UniProt P10275); experiment: OT_AR_ARSRC1_0480: Odyssey Thera (OT) 8-hour HEK293T Protein-Complementation Assay for Androgen Receptor/SRC-1 Co-activator (AID 2283354);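 also: hits raise the complementation signal above DMSO so AC50 marks enhancers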
Chain of Androgen Receptor/SRC-1 Co-activator, AR (gene 367) (P10275 whole entry, looked up, the tested form may be a part): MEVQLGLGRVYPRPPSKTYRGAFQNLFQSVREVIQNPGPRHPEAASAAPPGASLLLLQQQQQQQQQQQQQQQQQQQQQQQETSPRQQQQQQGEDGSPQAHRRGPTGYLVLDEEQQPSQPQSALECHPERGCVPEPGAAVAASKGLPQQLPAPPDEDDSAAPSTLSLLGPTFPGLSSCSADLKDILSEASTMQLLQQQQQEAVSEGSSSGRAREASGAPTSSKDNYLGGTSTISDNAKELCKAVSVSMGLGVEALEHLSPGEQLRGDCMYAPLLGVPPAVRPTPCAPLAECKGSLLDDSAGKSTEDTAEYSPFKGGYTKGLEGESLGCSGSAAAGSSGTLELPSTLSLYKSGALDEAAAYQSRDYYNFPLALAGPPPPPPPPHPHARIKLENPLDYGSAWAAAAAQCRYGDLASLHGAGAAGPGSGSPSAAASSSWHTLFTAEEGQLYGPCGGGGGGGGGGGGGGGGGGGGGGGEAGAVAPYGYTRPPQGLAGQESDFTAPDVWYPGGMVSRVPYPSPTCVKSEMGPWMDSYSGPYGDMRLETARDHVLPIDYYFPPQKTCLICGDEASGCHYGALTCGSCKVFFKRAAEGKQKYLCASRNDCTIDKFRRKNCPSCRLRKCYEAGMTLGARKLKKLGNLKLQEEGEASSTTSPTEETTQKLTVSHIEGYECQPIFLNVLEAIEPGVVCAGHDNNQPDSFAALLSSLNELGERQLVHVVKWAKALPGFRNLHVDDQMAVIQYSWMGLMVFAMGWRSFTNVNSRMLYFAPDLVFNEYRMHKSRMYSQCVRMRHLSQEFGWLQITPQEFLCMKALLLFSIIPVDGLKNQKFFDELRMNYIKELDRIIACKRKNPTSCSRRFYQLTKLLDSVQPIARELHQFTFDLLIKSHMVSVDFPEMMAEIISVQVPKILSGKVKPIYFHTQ
How it was run: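 Measures AR/SRC-1 binding by Venus YFP fragment complementation in HEK293T stable lines at 8 h post-dose. Imaging quantifies the 488nm nucleus/cytoplasm ratio in ≥400 cells; DMSO defines baseline.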

[2] = target: Estrogen receptor (Homo sapiens) + Estrogen receptor beta (Homo sapiens) (UniProt P03372+Q92731); experiment: OT_ER_ERaERb_1440: Odyssey Thera (OT) 24-hour HEK293T Protein-Complementation Assay for Estrogen Receptor-alpha/-beta Homodimer (AID 2283356);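 also: heteromer of ER alpha and ER beta binding domains; hits raise reporter fluorescence and both agonists and antagonists give an increase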
Chain of Estrogen receptor (Homo sapiens) + Estrogen receptor beta (Homo sapiens) (P03372 whole entry, looked up, the tested form may be a part): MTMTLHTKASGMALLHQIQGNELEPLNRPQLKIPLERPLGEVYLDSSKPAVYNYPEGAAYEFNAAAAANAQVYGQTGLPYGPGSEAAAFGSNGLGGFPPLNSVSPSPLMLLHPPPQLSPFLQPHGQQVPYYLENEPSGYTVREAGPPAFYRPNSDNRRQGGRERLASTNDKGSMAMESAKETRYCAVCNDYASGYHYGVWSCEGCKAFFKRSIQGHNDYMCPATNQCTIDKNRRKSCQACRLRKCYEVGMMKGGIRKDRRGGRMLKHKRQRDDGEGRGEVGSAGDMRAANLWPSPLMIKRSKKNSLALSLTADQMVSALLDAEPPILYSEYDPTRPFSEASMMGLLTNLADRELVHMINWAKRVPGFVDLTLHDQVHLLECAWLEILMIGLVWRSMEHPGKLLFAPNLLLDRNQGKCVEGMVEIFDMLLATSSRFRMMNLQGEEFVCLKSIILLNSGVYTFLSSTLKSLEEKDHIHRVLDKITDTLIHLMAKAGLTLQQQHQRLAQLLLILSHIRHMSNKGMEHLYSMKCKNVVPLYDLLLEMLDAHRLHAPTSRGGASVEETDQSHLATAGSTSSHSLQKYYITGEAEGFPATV
Chain of Estrogen receptor (Homo sapiens) + Estrogen receptor beta (Homo sapiens) (Q92731 whole entry, looked up, the tested form may be a part): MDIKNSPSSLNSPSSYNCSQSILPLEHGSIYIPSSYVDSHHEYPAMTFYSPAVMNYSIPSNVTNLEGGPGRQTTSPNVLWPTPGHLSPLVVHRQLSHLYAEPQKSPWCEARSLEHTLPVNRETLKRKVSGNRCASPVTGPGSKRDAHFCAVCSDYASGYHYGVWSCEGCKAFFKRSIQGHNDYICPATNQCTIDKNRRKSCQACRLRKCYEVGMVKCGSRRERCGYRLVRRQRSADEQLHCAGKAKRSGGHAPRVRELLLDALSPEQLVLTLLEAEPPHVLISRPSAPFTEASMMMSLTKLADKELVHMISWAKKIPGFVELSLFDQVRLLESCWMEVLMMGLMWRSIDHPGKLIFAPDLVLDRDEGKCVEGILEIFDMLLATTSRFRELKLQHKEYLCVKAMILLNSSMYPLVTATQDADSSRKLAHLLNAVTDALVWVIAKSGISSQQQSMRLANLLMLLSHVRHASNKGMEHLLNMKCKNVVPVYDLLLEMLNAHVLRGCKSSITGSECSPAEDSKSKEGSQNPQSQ
How it was run: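 Heterodimerisation of ERα (aa 310-547) and ERβ (aa 263-489) ligand binding domains was tracked as fluorescence gain in stably transfected HEK293T cells following 24 h dosing, normalised to DMSO controls.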

[3] = target: Estrogen receptor beta (Homo sapiens) (UniProt Q92731); experiment: OT_ER_ERbERb_0480: Odyssey Thera (OT) 8-hour HEK293T Protein-Complementation Assay for Estrogen Receptor-beta/-beta Homodimer (AID 2283357);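 also: active means signal gain over DMSO baseline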
Chain of Estrogen receptor beta (Homo sapiens) (Q92731 whole entry, looked up, the tested form may be a part): as above
How it was run: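 Cells (HEK293T, stable ER-beta LBD PCA pair) are treated 8 hours, fixed and Draq5-stained; signal is fluorescence intensity increase relative to vehicle, fitted in the gain direction.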

[4] = target: mouse Estrogen Receptor alpha (Era), Esr1 (gene 13982) (UniProt P19785); experiment: NVS_NR_mERa: NovaScreen (NVS) Nuclear Receptor Binding Assay for mouse Estrogen Receptor alpha (Era) (AID 2283378);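 also: hit means loss of bound radioligand signal relative to DMSO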
Chain of mouse Estrogen Receptor alpha (Era), Esr1 (gene 13982) (P19785 whole entry, looked up): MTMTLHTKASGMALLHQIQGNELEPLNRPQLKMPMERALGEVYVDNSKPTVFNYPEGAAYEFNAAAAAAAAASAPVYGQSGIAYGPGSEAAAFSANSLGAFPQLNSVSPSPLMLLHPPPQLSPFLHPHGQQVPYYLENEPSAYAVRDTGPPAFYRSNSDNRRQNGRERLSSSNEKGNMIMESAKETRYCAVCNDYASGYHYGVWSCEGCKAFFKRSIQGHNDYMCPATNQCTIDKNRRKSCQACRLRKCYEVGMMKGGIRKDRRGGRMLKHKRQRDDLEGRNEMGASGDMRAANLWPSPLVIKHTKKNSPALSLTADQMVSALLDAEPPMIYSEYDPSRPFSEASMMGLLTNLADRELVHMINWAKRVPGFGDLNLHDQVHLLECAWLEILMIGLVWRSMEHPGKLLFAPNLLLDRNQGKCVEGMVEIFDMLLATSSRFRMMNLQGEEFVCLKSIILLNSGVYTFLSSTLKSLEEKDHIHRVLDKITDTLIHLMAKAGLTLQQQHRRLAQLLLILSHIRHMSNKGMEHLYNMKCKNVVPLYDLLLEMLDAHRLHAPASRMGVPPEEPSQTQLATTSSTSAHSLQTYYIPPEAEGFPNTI
How it was run: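 Test chemicals competed against a specific radioligand for binding to cell-free mouse Era. Duplicate wells at 25 uM were read 18 hours later by filter-based radiodetection, with loss of signal against DMSO scored as activity.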

[5] = target: Nuclear receptor subfamily 1 group I member 2 (Homo sapiens) (UniProt O75469); experiment: NVS_NR_hPXR: NovaScreen (NVS) Nuclear Receptor Binding Assay for human Pregnane X Receptor (PXR) (AID 2283365);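 also: a drop in FRET signal versus DMSO baseline means the compound binds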
Chain of Nuclear receptor subfamily 1 group I member 2 (Homo sapiens) (O75469 whole entry, looked up): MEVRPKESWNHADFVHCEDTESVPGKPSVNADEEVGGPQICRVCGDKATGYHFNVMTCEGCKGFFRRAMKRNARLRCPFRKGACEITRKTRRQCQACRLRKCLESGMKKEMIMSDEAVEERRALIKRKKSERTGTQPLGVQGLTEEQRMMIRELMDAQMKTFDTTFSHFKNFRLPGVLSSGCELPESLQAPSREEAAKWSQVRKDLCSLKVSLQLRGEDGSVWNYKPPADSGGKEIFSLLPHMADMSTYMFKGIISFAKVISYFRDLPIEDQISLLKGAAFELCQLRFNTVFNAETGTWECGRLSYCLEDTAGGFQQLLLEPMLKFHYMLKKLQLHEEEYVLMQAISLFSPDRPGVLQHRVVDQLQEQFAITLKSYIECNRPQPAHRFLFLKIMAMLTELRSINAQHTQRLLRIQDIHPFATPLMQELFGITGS
How it was run: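 Binding was measured by time-resolved fluorescence resonance energy transfer after a 2 h exposure of extracted human PXR protein without cells. Compounds were first tested at 25 uM in duplicate, with concentration series for actives; DMSO defined baseline.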

[6] = target: Peroxisome proliferator-activated receptor gamma (Homo sapiens) (UniProt P37231); experiment: NVS_NR_hPPARg: NovaScreen (NVS) Nuclear Receptor Binding Assay for human Peroxisome Proliferator-activated Receptor gamma (PPARg) (AID 2283370)
Chain of Peroxisome proliferator-activated receptor gamma (Homo sapiens) (P37231 whole entry, looked up): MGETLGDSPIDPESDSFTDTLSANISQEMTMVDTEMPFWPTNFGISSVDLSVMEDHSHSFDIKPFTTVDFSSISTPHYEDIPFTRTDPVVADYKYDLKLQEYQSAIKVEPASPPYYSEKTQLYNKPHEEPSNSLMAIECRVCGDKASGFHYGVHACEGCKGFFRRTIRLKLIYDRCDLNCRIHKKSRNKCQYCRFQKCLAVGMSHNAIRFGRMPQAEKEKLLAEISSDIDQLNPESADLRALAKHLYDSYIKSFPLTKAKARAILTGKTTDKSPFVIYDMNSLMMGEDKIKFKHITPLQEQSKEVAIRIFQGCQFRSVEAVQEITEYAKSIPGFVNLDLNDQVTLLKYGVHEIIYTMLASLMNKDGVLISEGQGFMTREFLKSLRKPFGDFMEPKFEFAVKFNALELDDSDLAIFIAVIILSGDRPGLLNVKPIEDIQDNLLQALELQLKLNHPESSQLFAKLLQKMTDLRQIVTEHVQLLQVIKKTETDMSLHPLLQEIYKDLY
How it was run: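 Fluorescence polarization measures competitive binding to extracted PPARg in a cell-free format. Reading is taken at 2 h; activity is signal loss relative to DMSO. Screening at 25 uM in duplicate preceded confirmatory dose series.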

[7] = target: human Peroxisome Proliferator-activated Receptor alpha (PPARa), PPARA (gene 5465) (UniProt Q07869); experiment: NVS_NR_hPPARa: NovaScreen (NVS) Nuclear Receptor Binding Assay for human Peroxisome Proliferator-activated Receptor alpha (PPARa) (AID 2283359);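 also: activity means loss of TR-FRET signal versus DMSO baseline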
Chain of human Peroxisome Proliferator-activated Receptor alpha (PPARa), PPARA (gene 5465) (Q07869 whole entry, looked up): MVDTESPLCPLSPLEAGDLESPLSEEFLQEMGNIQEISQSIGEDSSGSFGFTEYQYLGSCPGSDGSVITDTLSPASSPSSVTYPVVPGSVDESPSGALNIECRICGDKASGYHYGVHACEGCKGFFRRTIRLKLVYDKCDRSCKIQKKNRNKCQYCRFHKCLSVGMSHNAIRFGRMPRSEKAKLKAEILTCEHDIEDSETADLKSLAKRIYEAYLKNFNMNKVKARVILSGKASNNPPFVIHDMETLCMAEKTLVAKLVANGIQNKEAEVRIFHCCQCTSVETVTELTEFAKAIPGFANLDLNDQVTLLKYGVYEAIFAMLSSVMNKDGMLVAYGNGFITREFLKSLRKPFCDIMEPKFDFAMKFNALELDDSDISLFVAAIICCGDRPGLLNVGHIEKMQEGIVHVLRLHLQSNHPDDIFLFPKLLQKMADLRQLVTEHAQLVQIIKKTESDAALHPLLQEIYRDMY
How it was run: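 Chemicals were first screened in duplicate at 25 uM, and active ones were retested across concentration series. Binding was monitored by TR-FRET one hour after dosing, with decreased signal against DMSO counted as activity.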

[8] = target: human Thyroid Receptor Alpha (TRa), THRA (gene 7067) (UniProt P10827); experiment: NVS_NR_hTRa_Antagonist: NovaScreen (NVS) Nuclear Receptor Binding Assay for human Thyroid Receptor Alpha Antagonism (TRa) (AID 2283362)
How it was run: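 Chemicals were first screened in duplicate at 25 uM, then actives were retested in concentration series. Binding to the extracted receptor was measured 1 h after dosing by AlphaLISA chemiluminescence, with decreased signal versus DMSO scored as activity.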

[9] = target: Glucocorticoid receptor (Homo sapiens) (UniProt P04150); experiment: NVS_NR_hGR: NovaScreen (NVS) Nuclear Receptor Binding Assay for human Glucocorticoid Receptor (GR) (AID 2283363);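 as to AC50: activity is loss of specific radioligand binding signal relative to DMSO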
Chain of Glucocorticoid receptor (Homo sapiens) (P04150 whole entry, looked up): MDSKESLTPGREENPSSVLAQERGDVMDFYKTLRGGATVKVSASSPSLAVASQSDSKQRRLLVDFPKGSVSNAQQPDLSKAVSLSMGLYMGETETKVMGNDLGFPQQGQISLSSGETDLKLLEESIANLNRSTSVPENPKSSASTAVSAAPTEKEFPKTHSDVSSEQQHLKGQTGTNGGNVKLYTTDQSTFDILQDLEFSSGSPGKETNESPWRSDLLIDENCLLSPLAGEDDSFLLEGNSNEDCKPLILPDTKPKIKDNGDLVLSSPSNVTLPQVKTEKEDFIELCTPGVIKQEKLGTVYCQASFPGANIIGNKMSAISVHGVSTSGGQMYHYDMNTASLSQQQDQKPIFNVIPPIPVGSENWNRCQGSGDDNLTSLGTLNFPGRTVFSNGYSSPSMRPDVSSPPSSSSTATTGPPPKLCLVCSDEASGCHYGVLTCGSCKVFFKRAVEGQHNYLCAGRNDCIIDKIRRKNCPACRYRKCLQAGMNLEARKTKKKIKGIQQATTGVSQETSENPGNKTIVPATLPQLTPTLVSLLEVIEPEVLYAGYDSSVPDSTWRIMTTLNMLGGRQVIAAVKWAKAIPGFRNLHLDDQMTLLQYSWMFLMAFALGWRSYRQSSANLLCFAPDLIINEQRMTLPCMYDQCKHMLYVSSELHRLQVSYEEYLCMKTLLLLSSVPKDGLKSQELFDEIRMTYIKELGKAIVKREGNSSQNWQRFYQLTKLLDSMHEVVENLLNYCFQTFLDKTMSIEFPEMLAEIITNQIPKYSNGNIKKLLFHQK
How it was run: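 Competitive displacement of a labelled ligand was measured on cell-free receptor preparations after 16 h exposure. Initial testing used 25 uM in duplicate with plate controls; confirmed actives went into concentration series.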

[10] = target: Retinoic acid receptor alpha (Homo sapiens) (UniProt P10276); experiment: NVS_NR_hRAR_Antagonist: NovaScreen (NVS) Nuclear Receptor Binding Assay for human Retinoic Acid Alpha Receptor Antagonism (RAR) (AID 2283358)
How it was run: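 TR-FRET, cell-free, antagonist format; 2 h incubation after dosing; DMSO = baseline; signal loss fitted; 25 uM duplicate primary, then conc. series.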

## FC(F)(F)c1ccc(Cl)c(Cl)c1
[1]
  outcome: inactive
[2]
  outcome: inactive
[3]
  outcome: inactive
[4]
  outcome: inactive

## OC[C@H]1O[C@@H](O[C@H]2[C@H](O)[C@@H](O)[C@H](O)O[C@@H]2CO)[C@H](O)[C@@H](O)[C@H]1O
[1]
  outcome: inactive
[2]
  outcome: inactive
[3]
  outcome: inactive

## CCCCOCCOCCO
[2]
  outcome: inactive

## CCC(C)COC(=O)CC(C)C (stereo not given)
[2]
  outcome: inactive
[3]
  outcome: inactive

## CCC(C)(C)C1CCC(=O)CC1
[1]
  outcome: inactive
[5]
  outcome: inactive
[4]
  outcome: inactive

## CCCC1CCC(=O)CC1
[2]
  outcome: inactive
[3]
  outcome: inactive

## C=CCCCCCCCCC(=O)OCC
[2]
  outcome: inactive
[3]
  outcome: inactive

## COc1cc(OC)c2ccc(=O)oc2c1
[1]
  outcome: inactive
[2]
  outcome: inactive
[3]
  outcome: inactive
[6]
  outcome: inactive

## c1ccc(OCCOc2ccccc2)cc1
[2]
  outcome: inactive
[3]
  outcome: inactive

## CCCCCCOc1ccc(O)cc1
[1]
  AC50: 78.3 µM (active)
[2]
  AC50: 11.9 µM (active)
[3]
  AC50: 11.9 µM (active)
[5]
  outcome: inactive
[6]
  outcome: inactive
[4]
  AC50: 0.174 µM (active)

## CC(=O)C1=C(C)[C@@H]2C[C@@]3(C1)[C@H](C)CC[C@H]3C2(C)C
[2]
  AC50: 58.1 µM (active)
[3]
  AC50: 12.8 µM (active)
[7]
  outcome: inactive

## c1ccc2scnc2c1
[2]
  outcome: inactive
[3]
  outcome: inactive
[5]
  outcome: inactive

## CC(=O)OC(C)(C)C
[2]
  outcome: inactive
[3]
  outcome: inactive

## CCCCC(CC)COCCO (stereo not given)
[2]
  outcome: inactive
[3]
  outcome: inactive
[7]
  outcome: inactive
[8]
  outcome: inactive

## NC(=O)c1cccnc1
[2]
  outcome: inactive
[3]
  outcome: inactive
[6]
  outcome: inactive

## CCCCCCC(C)O (stereo not given)
[2]
  outcome: inactive
[3]
  outcome: inactive
[4]
  outcome: inactive

## CC(C)(C)C1CCC(O)CC1 (stereo not given)
[2]
  outcome: inactive
[3]
  outcome: inactive
[6]
  outcome: inactive

## CCCCCCCCCCO[C@@H]1O[C@H](CO)[C@@H](O)[C@H](O)[C@H]1O
[2]
  outcome: inactive
[3]
  outcome: inactive
[6]
  outcome: inactive

## CNC(=C[N+](=O)[O-])NCCSCc1ccc(CN(C)C)o1
[2]
  outcome: inactive
[3]
  outcome: inactive
[6]
  outcome: inactive

## CC12CCC(C1)C(C)(C)C2O (stereo not given)
[2]
  outcome: inactive
[3]
  outcome: inactive
[4]
  outcome: inactive

## CCCCCC(=O)O[C@]1(C(C)=O)CC[C@H]2[C@@H]3CCC4=CC(=O)CC[C@]4(C)[C@H]3CC[C@@]21C
[2]
  AC50: 4.65 µM (active)
[3]
  outcome: inactive
[9]
  AC50: 0.0187 µM (active)
[5]
  outcome: inactive
[4]
  outcome: inactive

## CCC(C)(C)C1CCC(OC)CC1 (stereo not given)
[2]
  outcome: inactive
[3]
  outcome: inactive
[5]
  outcome: inactive

## CCCO[Si](OCCC)(OCCC)OCCC
[2]
  outcome: inactive
[3]
  outcome: inactive
[6]
  outcome: inactive

## CCCCCCCCOC(=O)c1ccc(O)cc1
[2]
  AC50: 24 µM (active)
[3]
  AC50: 8.39 µM (active)
[10]
  outcome: inactive
[9]
  outcome: inactive
[4]
  AC50: 1.72 µM (active)
